The structures appear in SMILES notation. Inconclusive results are not listed. The source made the active and inactive calls. The call rests on the fitted dose curve; in most records, active means well fitted inhibition curve with a large enough effect; inconclusive means small, poorly fitted or top-dose-only effect; inactive means flat fitted curve, though single readings scatter.

This passage reports Potency results from PubChem BioAssay (NCATS).

Common to all, as to experiment: qHTS profiling for inhibitors of Plasmodium falciparum proliferation (AID 504749); further: nearly all actives have a fitted effect of over 60% in size
Common to all, as to settings: P. falciparum in erythrocytes, SYBR Green DNA, 72 h; series mostly up to 28.7 µM
For orientation: qHTS replaces the single test concentration by a dilution series.

For one test, the system named is PC15. The procedure, abridged:
(§1)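 In a 72 h erythrocytic culture (37 C, humidified, 5% CO2) at 2.5% hematocrit and 0.3% starting parasitemia, compounds were tested; SYBR Green I in detergent lysis buffer stained parasite DNA overnight.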

A further test concerns PC26. An outline of the steps: as §1
For the next test, the system named is PC49. An outline of the steps: as §1
In the next test the test system is SC27B. The procedure, abridged:
as §1

The test system of a further test is TAB113. The procedure, abridged:
as §1

The next test concerns W2. An outline of the steps:
as §1

The next test deals with PAD. The procedure, abridged: as §1
For a further test, the system named is P94_40. An outline of the steps:
as §1

The subject of a further test is TAB109. The procedure, abridged:
as §1

For a further test, the system named is TAB165. The procedure, abridged:
as §1
Potency means the concentration at half of the fitted maximal effect.

Take `COCC(=O)N(c1c(C)cccc1C)C(C)C(=O)OC` (stereo unspecified): the Potency result in the test with PC15, in the test on PC26, in the test on PC49, in the test on SC27B, in the test with TAB113 and with W2 was “inactive” throughout.

On to `CN1CCc2cc(Cl)c(O)cc2[C@H]2c3ccccc3CC[C@@H]21`, for which the Potency result in the test on PAD, with PC15, in the test with PC49 and in the test on TAB113 was “inactive” in each case. Also, the Potency in the test on W2 was 4.78 µM (active).

Regarding `CCCCCCCCCCCC[N+](C)(C)CCOc1ccccc1`, the Potency in the test on P94_40 was 4.47 µM (active); in the test with PAD, 7.94 µM (active); in the test on PC15, 10 µM (active); with PC26, 13.5 µM (active); in the test on PC49, 8.91 µM (active); in the test on SC27B, 7.08 µM (active). Moreover, the Potency in the test with TAB109 was 5.01 µM (active); in the test on TAB113 it was 4.47 µM (active); with TAB165 it was 5.62 µM (active); with W2 it was 3.79 µM (active).

As to `COP(=O)(OC)C(O)C(Cl)(Cl)Cl` (stereo unspecified), the Potency result in the test with P94_40, in the test with PAD, with PC15, in the test with PC26, in the test on PC49 and with SC27B was “inactive” in each case. The Potency entry with TAB109, in the test with TAB113 and with TAB165 was “inactive” throughout. Further, the Potency in the test on W2 was 4.26 µM (active).

Take `c1ccc2nc(N3CCNCC3)ccc2c1`: the Potency result with P94_40, in the test with PAD, with PC15, with PC26, in the test with PC49 and with SC27B was “inactive” throughout. The Potency entry in the test on TAB109, in the test with TAB113, with TAB165 and in the test on W2 was “inactive” throughout.

Turning to `Cc1ccc(N=CN(C)C=Nc2ccc(C)cc2C)c(C)c1`, the Potency entry in the test on P94_40, in the test on PAD, in the test on PC15, with PC26, in the test on PC49 and in the test with SC27B was “inactive” each time. In addition, the Potency result in the test with TAB109, in the test with TAB113, in the test with TAB165 and with W2 was “inactive” throughout.

In the case of `CCN(CC)C(C)C(=O)c1ccccc1` (stereo unspecified), the Potency entry in the test on P94_40, with PAD, in the test with PC15, in the test with PC26, in the test with PC49 and in the test on SC27B was “inactive” each time. Also, the Potency entry in the test on TAB109, in the test with TAB165 and in the test with W2 was “inactive” in each case.

For the compound `C[C@]12C=CC(=O)C=C1CC[C@@H]1[C@@H]2CC[C@@]2(C)[C@H]1CC[C@]2(C)O`, the Potency entry in the test on P94_40, with PAD, in the test on PC15, in the test on PC49, in the test with SC27B and with TAB109 was “inactive” each time. Moreover, the Potency entry in the test on TAB113, with TAB165 and in the test with W2 was “inactive” each time.

On to `N#Cc1nn(-c2c(Cl)cc(C(F)(F)F)cc2Cl)c(N)c1S(=O)C(F)(F)F` (stereo unspecified), for which the Potency was 12.6 µM (active) in the test with PC15; 9.53 µM (active) with PC26; 5.01 µM (active) with SC27B; 6.31 µM (active) in the test with TAB113; 6.31 µM (active) in the test on TAB165. The Potency result with PC49 is “inactive”.

Take `CCNc1nc(Cl)nc(NCC)n1`: the Potency entry in the test with P94_40, in the test with PAD, with PC15, with PC26, in the test on PC49 and with SC27B was “inactive” throughout. Besides, the Potency entry in the test with TAB109, in the test with TAB113, with TAB165 and with W2 was “inactive” in each case.

For the compound `O=C(O)c1nn(Cc2ccc(Cl)cc2Cl)c2ccccc12`, the Potency result in the test on P94_40, in the test with PAD, in the test on PC15, with PC26, in the test on PC49 and in the test with SC27B was “inactive” throughout. In addition, the Potency result with TAB109, in the test on TAB113, in the test with TAB165 and with W2 was “inactive” in each case.

For the compound `CCCCCCCCC(=O)NCc1ccc(O)c(OC)c1`, the Potency entry in the test with P94_40, in the test with PAD, with PC15, in the test on PC26, in the test with PC49 and with SC27B was “inactive” each time. For the same compound, the Potency entry in the test on TAB109, with TAB113, in the test on TAB165 and in the test with W2 was “inactive” throughout.

With `CN1C[C@@H](NS(=O)(=O)N(C)C)C[C@@H]2c3cccc4c3c(cn4C)C[C@H]21`, the Potency entry with PAD, in the test with PC15, in the test on PC26, in the test on PC49, in the test with SC27B and in the test on TAB113 was “inactive” each time.

Take `OC(c1ccccc1)(c1ccccc1)C1CCNCC1`: the Potency entry with P94_40, in the test with PAD, with PC26, with SC27B, in the test with TAB109 and in the test with TAB113 was “inactive” throughout. Also, the Potency entry in the test with TAB165 and with W2 was “inactive” each time.

With `Oc1ccc2[nH]cc(CCCCN3CC=C(c4ccccc4)CC3)c2c1`, the Potency with PC26 was 13.5 µM (active); in the test with TAB165 it was 11.2 µM (active); with W2, 5.36 µM (active).

As to `CC(Cc1ccccc1)NCc1ccccc1Cl` (stereo unspecified), the Potency entry with PC15, in the test with PC49 and in the test on SC27B was “inactive” in each case. The Potency in the test on W2 is 5.36 µM (active).

`C[C@H]1C(=O)O[C@@H]2CCN3CC=C(COC(=O)[C@](C)(O)[C@]1(C)O)[C@H]23`: the Potency entry with P94_40, with PAD, in the test with PC15, in the test on PC26, in the test with PC49 and in the test on SC27B was “inactive” in each case. Further, the Potency entry with TAB113, in the test with TAB165 and in the test with W2 was “inactive” each time.

With `COc1ccc(CN2CCNCC2)c(OC)c1OC`, the Potency entry in the test with P94_40, in the test with PAD, in the test on PC15, in the test with PC49, with SC27B and in the test with TAB109 was “inactive” in each case. Besides, the Potency result with TAB113 and in the test with TAB165 was “inactive” each time.

Turning to `C#C[C@]1(O)CC[C@H]2[C@@H]3CCC4=CC(=O)CCC4=C3C=C[C@@]21CC`, the Potency with PC15 was 6.31 µM (active); in the test with PC26, 6.01 µM (active); with PC49 it was 8.91 µM (active); in the test with TAB109 it was 12.6 µM (active); with W2, 7.57 µM (active).

For `Cc1c(Cl)c(=O)oc2cc(OP(=O)(OCCCl)OCCCl)ccc12`, the Potency was 6.31 µM (active) in the test with P94_40; 7.94 µM (active) with SC27B; 10 µM (active) in the test with TAB109; 10 µM (active) in the test with TAB113; 7.08 µM (active) in the test with TAB165; 6.75 µM (active) in the test with W2. Moreover, the Potency result in the test on PC15 and in the test with PC49 was “inactive” each time.

Regarding `CNC(=O)Oc1cccc2ccccc12`, the Potency with P94_40 was 12.6 µM (active). In addition, the Potency entry in the test on PC49, with SC27B, in the test on TAB109 and in the test with TAB113 was “inactive” throughout.
